Test results as given in PubChem BioAssay (NCATS).
Inconclusive results are not listed. A call without a number means that no potency is given here. Activity calls are given as the source filed them. Unless noted, the call rests on the fitted dose curve; in most records, active means well fitted inhibition curve with a large enough effect; inconclusive means small, poorly fitted or top-dose-only effect; inactive means flat fitted curve, though single readings scatter.

Columns and labels:
[1] = qHTS profiling for inhibitors of Plasmodium falciparum proliferation (AID 504749); further: nearly all actives have a fitted effect of over 60% in size; further: potency means the concentration at half of the fitted maximal effect; settings: P. falciparum in erythrocytes, SYBR Green DNA, 72 h
Procedure, shortened: (§1)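 Infected RBCs, 0.3% parasitemia/2.5% Hct final; cpd 72 h, 37 C, 5% CO2; lysis buffer with saponin/triton/SYBR Green I, o/n RT dark; FI 485/535; norm. to artemisinin (0.29 uM) and DMSO.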

[2] = test system: 3D7; assay: as above; settings: P. falciparum in erythrocytes, SYBR Green DNA, 72 h; series mostly up to 28.7 µM
Procedure, shortened: as §1

[3] = test system: 7G8; assay: as above; settings: P. falciparum in erythrocytes, SYBR Green DNA, 72 h; series mostly up to 28.7 µM
Procedure, shortened: as §1

[4] = test system: AA1029; assay: as above; settings: P. falciparum in erythrocytes, SYBR Green DNA, 72 h; series mostly up to 28.7 µM
Procedure, shortened: as §1

[5] = test system: AS120; assay: as above; settings: P. falciparum in erythrocytes, SYBR Green DNA, 72 h; series mostly up to 28.7 µM
Procedure, shortened: as §1

[6] = test system: ATS189; assay: as above; settings: P. falciparum in erythrocytes, SYBR Green DNA, 72 h; series mostly up to 28.7 µM
Procedure, shortened: as §1

[7] = test system: ATS95; assay: as above; settings: P. falciparum in erythrocytes, SYBR Green DNA, 72 h; series mostly up to 28.7 µM
Procedure, shortened: as §1

[8] = qHTS drug screen for cell cycle checkpoint inhibitors in PARPi-resistant BRCA-mutant ovarian cancer cell lines. (AID 1963452; calls by dose curve); settings: PEO1/OlaR viability, CellTiter-Glo luminescence, 96 h, stronger effect = lower value
Procedure, shortened: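 PEO1, PEO4 and PEO1/OlaR ovarian cancer cells, 600 per well, exposed 96 h at 37C to a dilution series. Viability read by CellTiter-Glo luminescence, normalized to DMSO and empty wells; activity summarized as Z-AUC.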

[9] = at 28.7 µM (top of the series), parasite line A
[10] = at 28.7 µM (top of the series), parasite line B
[11] = measured here: PEO1 parental Z-AUC
[12] = at 12.8 µM (top of the series), parasite line A
[13] = at 12.8 µM (top of the series), parasite line B

| SMILES | activity, negative = inhibition [1, 9] | activity, negative = inhibition [1, 10] | Potency [2] | Potency [3] | Potency [4] | Potency [5] | Potency [6] | Potency [7] | Z-AUC [8] | Z-AUC [8, 11] | Z-AUC ([8]; measured here: PEO4 Z-AUC) | Potency ([1]; parasite line A) | Potency ([1]; parasite line B) | activity, negative = inhibition [1, 12] | activity, negative = inhibition [1, 13] |
| --- | --- | --- | --- | --- | --- | --- | --- | --- | --- | --- | --- | --- | --- | --- | --- |
| C1CCc2nnnn2CC1 | 11.2% (inactive) | 0.626% (inactive) | inactive | inactive | inactive | inactive | inactive | inactive | – | – | – | – | – | – | – |
| Cc1cc(=O)n(-c2ccccc2)n1C | 5.57% (inactive) | 10.3% (inactive) | inactive | inactive | inactive | inactive | inactive | inactive | – | – | – | – | – | – | – |
| Cc1c(C(N)=O)cc([N+](=O)[O-])cc1[N+](=O)[O-] | -7.97% (inactive) | -2.31% (inactive) | inactive | inactive | inactive | inactive | inactive | inactive | – | – | – | – | – | – | – |
| CCC(C(=O)OCCN(CC)CC)c1ccccc1 (stereo unspecified) | -4.21% (inactive) | 8.52% (inactive) | inactive | inactive | inactive | inactive | inactive | inactive | – | – | – | – | – | – | – |
| COc1cc(NS(C)(=O)=O)ccc1Nc1c2ccccc2nc2ccccc12 | – | – | 2 µM (active) | 1.26 µM (active) | 3.55 µM (active) | 2.24 µM (active) | 3.98 µM (active) | 3.55 µM (active) | -0.779 (inactive) | -1.77 | -0.818 | 2 µM (active) | 3.16 µM (active) | – | – |
| CCCCCC=CCC=CCCCCCCCC(=O)OCC | 1.14% (inactive) | 2.81% (inactive) | inactive | inactive | inactive | inactive | inactive | inactive | – | – | – | – | – | – | – |
| COC(=O)[C@@H]1CC2=CC(=O)CC[C@]2(C)[C@@]23O[C@@H]2C[C@@]2(C)[C@@H](CC[C@@]24CCC(=O)O4)[C@H]13 | 8.39% (inactive) | 17.6% (inactive) | inactive | inactive | inactive | inactive | inactive | inactive | -0.162 (inactive) | -0.149 | 0.317 | – | – | – | – |
| N[C@@H](Cc1cnc[nH]1)C(=O)O | 3.46% (inactive) | 9.36% (inactive) | inactive | inactive | inactive | inactive | inactive | inactive | – | – | – | – | – | – | – |
| c1ccc(CNCCNCc2ccccc2)cc1 | 2.06% (inactive) | 5.37% (inactive) | inactive | 10 µM (active) | – | – | – | – | – | – | – | – | – | – | – |
| Cc1c(N(C)CS(=O)(=O)O)c(=O)n(-c2ccccc2)n1C | – | – | inactive | inactive | inactive | inactive | inactive | inactive | – | – | – | – | – | 17.9% (inactive) | 23.3% (inactive) |
| CC1(C)O[C@@H]2C[C@H]3[C@@H]4C[C@H](F)C5=CC(=O)C=C[C@]5(C)[C@H]4[C@@H](O)C[C@]3(C)[C@]2(C(=O)CO)O1 | – | – | – | – | – | – | – | – | 0.212 (inactive) | 1.77 | 0.487 | – | – | – | – |
| CC(C)COC(=O)OCN1C(=O)CN(CCN2CC(=O)N(COC(=O)OCC(C)C)C(=O)C2)CC1=O | 4.43% (inactive) | 8.61% (inactive) | inactive | inactive | inactive | inactive | inactive | inactive | – | – | – | – | – | – | – |
| COc1cc(C(=S)N2CCOCC2)cc(OC)c1OC | 7.95% (inactive) | 9.84% (inactive) | inactive | inactive | inactive | inactive | inactive | inactive | – | – | – | – | – | – | – |
| CC/C(=C(/CC)c1ccc(O)cc1)c1ccc(O)cc1 | – | -19.4% (inactive) | inactive | – | inactive | inactive | – | inactive | -0.318 (inactive) | -0.188 | 0.271 | – | – | – | – |
| CCOC(=O)OC(C)OC1=C(C(=O)Nc2ccccn2)N(C)S(=O)(=O)c2ccccc21 (stereo unspecified) | 3.03% (inactive) | 19.4% (inactive) | inactive | inactive | inactive | inactive | inactive | inactive | – | – | – | – | – | – | – |
| O=C(CCN1CCC(c2ccccc2)C1)c1ccc2c(c1)OCCO2 (stereo unspecified) | 10.2% (inactive) | 1.82% (inactive) | inactive | inactive | inactive | inactive | inactive | inactive | – | – | – | – | – | – | – |
| Nc1ccc(/C=C/c2ccc(N)cc2S(=O)(=O)O)c(S(=O)(=O)O)c1 | -8.57% (inactive) | 7.68% (inactive) | inactive | inactive | inactive | inactive | inactive | inactive | – | – | – | – | – | – | – |
| CC(C)(Oc1ccc(Cl)cc1)C(=O)O | 5.47% (inactive) | 14.8% (inactive) | inactive | inactive | inactive | inactive | inactive | – | – | – | – | – | – | – | – |
| O=C(O)CNC(=O)c1ccccc1 | -0.717% (inactive) | 10.3% (inactive) | inactive | inactive | inactive | inactive | inactive | inactive | – | – | – | – | – | – | – |
| CCCCOc1ccc(OCCCN2CCOCC2)cc1 | – | – | inactive | inactive | inactive | inactive | inactive | inactive | – | – | – | – | – | 9.41% (inactive) | 8.45% (inactive) |
